Experiment in all cases: DAPPL (digital affinity profiling via proximity ligation, sequencing); 10 mM Tris-HCl pH 7.5, 50 mM NaCl, 1 mM DTT, 4% glycerol, room temperature, 30 min; GST-TFs on glutathione beads, 16-mer random dsDNA library, 0.1% formaldehyde crosslink after washing; high values mean tight binding
The target in one assay is T1, FLI1 (Homo sapiens, UniProt Q01543 1-452).
T1 sequence: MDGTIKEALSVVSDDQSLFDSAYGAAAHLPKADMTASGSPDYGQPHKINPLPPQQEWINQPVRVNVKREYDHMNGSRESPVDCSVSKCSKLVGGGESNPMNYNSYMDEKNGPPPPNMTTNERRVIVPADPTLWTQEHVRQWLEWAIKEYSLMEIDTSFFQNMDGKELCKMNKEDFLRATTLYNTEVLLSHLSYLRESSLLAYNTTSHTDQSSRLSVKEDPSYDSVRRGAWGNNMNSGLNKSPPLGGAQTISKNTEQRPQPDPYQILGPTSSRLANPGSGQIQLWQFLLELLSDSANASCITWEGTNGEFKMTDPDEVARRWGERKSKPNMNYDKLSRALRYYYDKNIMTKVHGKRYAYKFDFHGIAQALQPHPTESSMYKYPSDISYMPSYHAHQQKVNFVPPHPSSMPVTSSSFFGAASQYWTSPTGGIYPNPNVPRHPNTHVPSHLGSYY
The conditions noted are these: protein: recombinant; tags: N-terminal GST; dsDNA, one strand shown. In a few lines: (§1)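 Pools were built from human transcription factors expressed in yeast as GST fusions, captured on glutathione beads and DNA-barcoded, along with a tag-only sample. Incubation with 200 nmole of a 16-mer random double-stranded DNA library lasted 30 min at room temperature in Tris/NaCl/DTT/glycerol buffer, and was followed by washing, 0.1% formaldehyde crosslinking, proximity ligation, PCR amplification and Illumina NextSeq500 sequencing. Binding signal is the quotient of each hexamer's read frequency for a factor and its frequency for the tag-only sample.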

In a further assay the target is T2, ELK1 (Homo sapiens, UniProt P19419 1-428).
T2 sequence: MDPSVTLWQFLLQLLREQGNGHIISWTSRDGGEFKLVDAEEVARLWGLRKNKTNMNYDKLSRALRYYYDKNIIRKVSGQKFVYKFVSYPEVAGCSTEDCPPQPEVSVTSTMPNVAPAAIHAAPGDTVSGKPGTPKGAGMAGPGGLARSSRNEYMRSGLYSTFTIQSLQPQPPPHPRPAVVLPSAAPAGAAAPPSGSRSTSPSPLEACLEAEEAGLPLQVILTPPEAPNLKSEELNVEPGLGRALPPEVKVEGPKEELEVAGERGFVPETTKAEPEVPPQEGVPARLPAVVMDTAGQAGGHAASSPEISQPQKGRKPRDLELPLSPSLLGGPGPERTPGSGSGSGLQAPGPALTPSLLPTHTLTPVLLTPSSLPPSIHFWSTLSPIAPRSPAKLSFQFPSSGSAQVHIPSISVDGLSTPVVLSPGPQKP
The conditions noted are these: protein: recombinant; tags: N-terminal GST; dsDNA, one strand shown. In a few lines: as §1

The next assay concerns the target T3, GABPA (Homo sapiens, UniProt Q06546 1-454).
T3 sequence: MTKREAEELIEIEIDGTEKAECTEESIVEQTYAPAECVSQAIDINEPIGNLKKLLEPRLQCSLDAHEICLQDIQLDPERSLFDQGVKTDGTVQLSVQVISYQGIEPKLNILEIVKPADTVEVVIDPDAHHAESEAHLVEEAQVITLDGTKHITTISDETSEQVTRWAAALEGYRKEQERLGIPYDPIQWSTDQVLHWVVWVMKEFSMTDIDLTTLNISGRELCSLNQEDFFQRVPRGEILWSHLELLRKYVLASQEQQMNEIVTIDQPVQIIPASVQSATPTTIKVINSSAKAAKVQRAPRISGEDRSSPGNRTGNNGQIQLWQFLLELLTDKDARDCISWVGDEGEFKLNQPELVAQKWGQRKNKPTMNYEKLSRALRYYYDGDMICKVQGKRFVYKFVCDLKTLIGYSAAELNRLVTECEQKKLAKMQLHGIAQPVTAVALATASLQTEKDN
The conditions noted are these: protein: recombinant; tags: N-terminal GST; dsDNA, one strand shown. In a few lines:
as §1

Another assay concerns the target T4, ERG (Homo sapiens, UniProt P11308 1-479).
T4 sequence: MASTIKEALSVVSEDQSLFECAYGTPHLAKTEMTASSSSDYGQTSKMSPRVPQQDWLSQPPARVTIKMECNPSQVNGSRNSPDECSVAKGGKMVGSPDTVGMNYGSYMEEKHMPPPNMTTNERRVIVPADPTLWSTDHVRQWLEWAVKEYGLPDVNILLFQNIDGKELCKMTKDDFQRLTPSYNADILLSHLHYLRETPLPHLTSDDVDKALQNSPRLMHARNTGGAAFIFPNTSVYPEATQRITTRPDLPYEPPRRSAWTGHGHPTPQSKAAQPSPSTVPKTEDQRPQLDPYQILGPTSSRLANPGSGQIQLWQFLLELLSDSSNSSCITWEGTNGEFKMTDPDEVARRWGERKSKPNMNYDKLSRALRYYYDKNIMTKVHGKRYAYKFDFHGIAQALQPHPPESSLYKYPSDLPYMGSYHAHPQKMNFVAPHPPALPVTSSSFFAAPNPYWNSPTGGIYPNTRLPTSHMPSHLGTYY
The conditions noted are these: protein: recombinant; tags: N-terminal GST; dsDNA, one strand shown. In a few lines:
as §1

The target in another assay is ELF1 (Homo sapiens, UniProt P32519 1-619). The conditions noted are these: protein: recombinant; tags: N-terminal GST; dsDNA, one strand shown. In short, it runs like this:
as §1

The next assay addresses T5, EHF (Homo sapiens, UniProt Q9NZC4 1-300).
T5 sequence: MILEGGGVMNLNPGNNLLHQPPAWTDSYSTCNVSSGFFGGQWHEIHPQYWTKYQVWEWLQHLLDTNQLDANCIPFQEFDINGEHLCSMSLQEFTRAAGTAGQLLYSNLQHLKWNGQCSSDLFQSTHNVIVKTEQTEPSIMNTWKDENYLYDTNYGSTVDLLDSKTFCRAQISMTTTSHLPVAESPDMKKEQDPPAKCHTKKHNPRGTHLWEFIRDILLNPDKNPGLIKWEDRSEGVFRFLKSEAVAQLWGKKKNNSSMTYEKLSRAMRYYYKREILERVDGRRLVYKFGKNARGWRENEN
The conditions noted are these: protein: recombinant; tags: N-terminal GST; dsDNA, one strand shown. In short, it runs like this:
as §1

The target in a further assay is SPI1 (Homo sapiens, UniProt P17947 1-270). The conditions noted are these: protein: recombinant; tags: N-terminal GST; dsDNA, one strand shown. In short, it runs like this: as §1
The next assay concerns the target SPIB (Homo sapiens, UniProt Q01892 1-262). The conditions noted are these: protein: recombinant; tags: N-terminal GST; dsDNA, one strand shown. In short, it runs like this: as §1
The next assay concerns the target T6, ELK3 (Homo sapiens, UniProt P41970 1-407).
T6 sequence: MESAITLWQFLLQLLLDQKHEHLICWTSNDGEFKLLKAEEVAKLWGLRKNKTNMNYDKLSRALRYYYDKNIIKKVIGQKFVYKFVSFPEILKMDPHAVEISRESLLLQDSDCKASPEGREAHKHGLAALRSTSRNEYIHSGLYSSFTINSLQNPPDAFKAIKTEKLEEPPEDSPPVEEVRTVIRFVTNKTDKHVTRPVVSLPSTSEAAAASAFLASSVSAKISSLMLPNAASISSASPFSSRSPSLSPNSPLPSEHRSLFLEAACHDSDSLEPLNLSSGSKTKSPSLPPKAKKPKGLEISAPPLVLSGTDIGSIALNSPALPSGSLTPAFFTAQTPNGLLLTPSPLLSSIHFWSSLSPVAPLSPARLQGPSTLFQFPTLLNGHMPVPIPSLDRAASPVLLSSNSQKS
The conditions noted are these: protein: recombinant; tags: N-terminal GST; dsDNA, one strand shown. In short, it runs like this:
as §1

In a further assay the target is T7, FEV (Homo sapiens, UniProt Q99581 1-238).
T7 sequence: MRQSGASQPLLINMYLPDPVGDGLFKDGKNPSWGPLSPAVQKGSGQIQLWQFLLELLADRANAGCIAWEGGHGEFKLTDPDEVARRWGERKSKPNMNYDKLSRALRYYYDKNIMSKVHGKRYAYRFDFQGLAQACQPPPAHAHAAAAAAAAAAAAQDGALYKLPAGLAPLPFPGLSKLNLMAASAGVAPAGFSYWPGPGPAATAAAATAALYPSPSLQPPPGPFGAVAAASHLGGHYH
The conditions noted are these: protein: recombinant; tags: N-terminal GST; dsDNA, one strand shown. In short, it runs like this:
as §1

Another assay deals with ETV5 (Homo sapiens, UniProt P41161 1-510). The conditions noted are these: protein: recombinant; tags: N-terminal GST; dsDNA, one strand shown. In a few lines:
as §1

The target in a further assay is HSF1 (Homo sapiens, UniProt Q00613 1-529). The conditions noted are these: protein: recombinant; tags: N-terminal GST; chain copies: 3; dsDNA, one strand shown. In a few lines: as §1
Sequence of HSF1 (Q00613 whole entry): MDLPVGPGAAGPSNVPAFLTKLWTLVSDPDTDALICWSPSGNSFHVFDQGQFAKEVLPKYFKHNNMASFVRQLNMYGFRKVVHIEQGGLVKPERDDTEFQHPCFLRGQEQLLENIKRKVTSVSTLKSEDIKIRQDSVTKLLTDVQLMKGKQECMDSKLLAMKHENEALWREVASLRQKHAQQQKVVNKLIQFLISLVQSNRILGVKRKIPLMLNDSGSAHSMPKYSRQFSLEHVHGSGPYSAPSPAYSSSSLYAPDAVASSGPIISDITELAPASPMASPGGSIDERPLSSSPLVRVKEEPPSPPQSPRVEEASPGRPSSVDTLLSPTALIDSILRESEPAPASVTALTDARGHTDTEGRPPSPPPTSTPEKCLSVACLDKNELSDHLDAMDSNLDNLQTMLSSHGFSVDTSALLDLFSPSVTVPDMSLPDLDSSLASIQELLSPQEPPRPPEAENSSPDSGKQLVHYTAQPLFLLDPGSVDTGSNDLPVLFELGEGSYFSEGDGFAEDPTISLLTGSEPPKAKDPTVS
A further assay deals with T8, SPIC (Homo sapiens, UniProt Q8N5J4 1-248).
T8 sequence: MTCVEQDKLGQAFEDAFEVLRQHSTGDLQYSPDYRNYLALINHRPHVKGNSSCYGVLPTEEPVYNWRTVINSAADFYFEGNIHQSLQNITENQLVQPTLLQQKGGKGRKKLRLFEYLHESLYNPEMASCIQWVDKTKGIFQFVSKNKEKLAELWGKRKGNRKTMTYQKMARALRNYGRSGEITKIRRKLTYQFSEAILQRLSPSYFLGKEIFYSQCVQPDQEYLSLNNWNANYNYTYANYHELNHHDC
The conditions noted are these: protein: recombinant; tags: N-terminal GST; dsDNA, one strand shown. In short, it runs like this:
as §1

Another assay concerns the target ELF4 (Homo sapiens, UniProt Q99607 1-663). The conditions noted are these: protein: recombinant; tags: N-terminal GST; dsDNA, one strand shown. In short, it runs like this: as §1
A further assay deals with T9, ELK4 (Homo sapiens, UniProt P28324-2 1-405).
T9 sequence: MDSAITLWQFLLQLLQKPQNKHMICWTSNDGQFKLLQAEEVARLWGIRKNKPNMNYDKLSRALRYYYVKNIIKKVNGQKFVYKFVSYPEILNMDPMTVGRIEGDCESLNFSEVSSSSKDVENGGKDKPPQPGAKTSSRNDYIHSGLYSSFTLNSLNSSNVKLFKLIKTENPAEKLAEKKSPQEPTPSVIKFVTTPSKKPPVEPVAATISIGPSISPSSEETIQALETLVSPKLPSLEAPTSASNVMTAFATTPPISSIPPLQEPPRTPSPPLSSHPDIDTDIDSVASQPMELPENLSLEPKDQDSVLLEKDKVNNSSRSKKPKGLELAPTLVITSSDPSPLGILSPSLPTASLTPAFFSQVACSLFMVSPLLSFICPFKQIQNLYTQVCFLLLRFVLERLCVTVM
The conditions noted are these: protein: recombinant; tags: N-terminal GST; dsDNA, one strand shown. In short, it runs like this: as §1

In another assay the target is T10, ETV2 (Homo sapiens, UniProt O00321 1-342).
T10 sequence: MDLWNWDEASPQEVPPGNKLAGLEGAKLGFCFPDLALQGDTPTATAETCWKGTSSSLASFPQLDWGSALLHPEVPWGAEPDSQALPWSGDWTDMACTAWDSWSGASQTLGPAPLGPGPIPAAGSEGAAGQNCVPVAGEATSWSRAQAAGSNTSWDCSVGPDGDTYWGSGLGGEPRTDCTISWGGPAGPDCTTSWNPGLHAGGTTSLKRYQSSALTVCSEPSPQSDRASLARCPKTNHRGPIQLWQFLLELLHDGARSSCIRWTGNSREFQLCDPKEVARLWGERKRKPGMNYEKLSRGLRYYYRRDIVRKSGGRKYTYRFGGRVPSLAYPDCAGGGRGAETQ
The conditions noted are these: protein: recombinant; tags: N-terminal GST; dsDNA, one strand shown. In a few lines: as §1

In another assay the target is T11, ELF3 (Homo sapiens, UniProt P78545 1-371).
T11 sequence: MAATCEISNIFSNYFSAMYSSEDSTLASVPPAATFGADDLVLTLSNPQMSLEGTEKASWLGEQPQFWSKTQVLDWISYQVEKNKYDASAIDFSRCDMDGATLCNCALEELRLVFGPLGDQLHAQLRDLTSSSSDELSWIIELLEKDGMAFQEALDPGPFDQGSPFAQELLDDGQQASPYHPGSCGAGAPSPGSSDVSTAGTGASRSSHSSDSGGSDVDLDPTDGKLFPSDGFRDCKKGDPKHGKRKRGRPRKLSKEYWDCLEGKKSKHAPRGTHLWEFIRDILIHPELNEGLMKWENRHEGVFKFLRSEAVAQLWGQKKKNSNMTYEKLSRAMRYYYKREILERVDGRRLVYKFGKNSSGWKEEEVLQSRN
The conditions noted are these: protein: recombinant; tags: N-terminal GST; dsDNA, one strand shown. In a few lines:
as §1

For another assay, the target named is ETV1 (Homo sapiens, UniProt P50549 1-477). The conditions noted are these: protein: recombinant; tags: N-terminal GST; dsDNA, one strand shown. In a few lines:
as §1

Sequence of ELF4 (Q99607 whole entry): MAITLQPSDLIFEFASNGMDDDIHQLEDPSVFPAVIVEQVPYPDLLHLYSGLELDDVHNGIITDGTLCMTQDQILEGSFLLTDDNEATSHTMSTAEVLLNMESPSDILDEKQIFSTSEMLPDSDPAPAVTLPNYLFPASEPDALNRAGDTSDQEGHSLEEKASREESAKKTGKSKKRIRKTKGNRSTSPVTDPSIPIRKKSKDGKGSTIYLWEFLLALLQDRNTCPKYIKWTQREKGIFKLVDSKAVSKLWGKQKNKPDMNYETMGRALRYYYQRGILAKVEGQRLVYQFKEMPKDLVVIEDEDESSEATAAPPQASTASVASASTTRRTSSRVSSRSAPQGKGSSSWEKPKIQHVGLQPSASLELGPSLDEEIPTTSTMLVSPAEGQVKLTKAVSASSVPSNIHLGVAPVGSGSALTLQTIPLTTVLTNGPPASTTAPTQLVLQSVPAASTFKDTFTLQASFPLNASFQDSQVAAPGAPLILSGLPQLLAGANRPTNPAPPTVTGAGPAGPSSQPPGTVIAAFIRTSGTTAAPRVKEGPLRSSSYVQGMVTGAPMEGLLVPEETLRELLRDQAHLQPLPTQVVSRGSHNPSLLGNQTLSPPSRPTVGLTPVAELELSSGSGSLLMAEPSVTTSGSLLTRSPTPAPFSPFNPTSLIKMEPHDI
Sequence of ETV1 (P50549 whole entry): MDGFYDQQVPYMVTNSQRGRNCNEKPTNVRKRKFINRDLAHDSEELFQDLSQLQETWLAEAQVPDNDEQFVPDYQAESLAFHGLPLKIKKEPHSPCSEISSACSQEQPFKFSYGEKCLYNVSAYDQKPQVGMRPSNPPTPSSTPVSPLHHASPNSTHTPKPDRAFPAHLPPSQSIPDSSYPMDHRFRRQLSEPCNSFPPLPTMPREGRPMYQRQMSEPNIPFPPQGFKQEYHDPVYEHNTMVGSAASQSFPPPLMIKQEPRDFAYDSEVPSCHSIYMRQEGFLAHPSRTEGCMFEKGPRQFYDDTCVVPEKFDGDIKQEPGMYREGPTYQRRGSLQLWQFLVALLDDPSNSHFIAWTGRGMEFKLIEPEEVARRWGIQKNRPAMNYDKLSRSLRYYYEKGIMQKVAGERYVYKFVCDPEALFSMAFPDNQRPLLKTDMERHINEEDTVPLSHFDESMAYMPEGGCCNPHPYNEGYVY
Sequence of ETV5 (P41161 whole entry): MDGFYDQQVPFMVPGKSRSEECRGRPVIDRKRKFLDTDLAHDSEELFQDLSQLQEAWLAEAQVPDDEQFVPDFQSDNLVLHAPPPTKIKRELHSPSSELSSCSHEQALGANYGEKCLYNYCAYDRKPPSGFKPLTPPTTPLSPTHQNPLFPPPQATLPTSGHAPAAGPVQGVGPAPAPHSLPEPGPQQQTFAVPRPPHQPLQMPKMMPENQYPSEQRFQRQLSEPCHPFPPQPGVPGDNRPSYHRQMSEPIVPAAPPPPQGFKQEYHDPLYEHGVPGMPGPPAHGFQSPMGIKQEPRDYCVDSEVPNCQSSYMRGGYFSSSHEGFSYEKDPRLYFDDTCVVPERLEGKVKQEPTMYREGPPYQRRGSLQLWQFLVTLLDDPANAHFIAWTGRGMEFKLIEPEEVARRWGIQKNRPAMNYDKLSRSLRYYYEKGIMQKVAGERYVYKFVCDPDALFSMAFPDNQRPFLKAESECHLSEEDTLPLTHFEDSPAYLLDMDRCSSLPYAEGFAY
Sequence of ELF1 (P32519 whole entry): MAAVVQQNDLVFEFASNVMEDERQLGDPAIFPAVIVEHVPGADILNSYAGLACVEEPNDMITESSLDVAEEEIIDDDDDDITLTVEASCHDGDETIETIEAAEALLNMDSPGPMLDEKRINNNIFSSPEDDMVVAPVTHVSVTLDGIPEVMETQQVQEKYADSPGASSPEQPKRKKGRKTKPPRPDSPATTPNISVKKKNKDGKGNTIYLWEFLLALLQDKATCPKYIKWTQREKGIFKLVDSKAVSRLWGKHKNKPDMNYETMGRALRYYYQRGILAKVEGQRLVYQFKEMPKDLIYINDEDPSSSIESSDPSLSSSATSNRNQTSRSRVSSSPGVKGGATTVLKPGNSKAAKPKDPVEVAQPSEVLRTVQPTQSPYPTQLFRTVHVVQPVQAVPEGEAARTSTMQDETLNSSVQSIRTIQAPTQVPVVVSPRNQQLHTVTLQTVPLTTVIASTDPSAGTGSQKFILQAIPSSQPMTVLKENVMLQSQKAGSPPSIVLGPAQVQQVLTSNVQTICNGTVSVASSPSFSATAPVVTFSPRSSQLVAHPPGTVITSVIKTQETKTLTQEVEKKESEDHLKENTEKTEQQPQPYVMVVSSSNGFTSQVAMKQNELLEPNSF
Sequence of SPIB (Q01892 whole entry): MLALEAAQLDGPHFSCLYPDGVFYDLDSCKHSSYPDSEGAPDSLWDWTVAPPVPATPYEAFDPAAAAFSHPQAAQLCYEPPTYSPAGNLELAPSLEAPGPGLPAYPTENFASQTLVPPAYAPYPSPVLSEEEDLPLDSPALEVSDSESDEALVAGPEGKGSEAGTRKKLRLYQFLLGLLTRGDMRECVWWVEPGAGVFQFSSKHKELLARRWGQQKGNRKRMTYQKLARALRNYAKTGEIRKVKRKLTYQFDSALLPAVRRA

CACTGG: the binding signal is 1.15 fold enrichment (6-mer frequency, TF over GST control) with FLI1; 1.07 fold enrichment (6-mer frequency, TF over GST control) in the assay with ELK1; 1.15 fold enrichment (6-mer frequency, TF over GST control) with GABPA; 1.12 fold enrichment (6-mer frequency, TF over GST control) with ERG; 1.17 fold enrichment (6-mer frequency, TF over GST control) with ELF1; 1.05 fold enrichment (6-mer frequency, TF over GST control) with EHF. The binding signal with SPI1 is 1.03 fold enrichment (6-mer frequency, TF over GST control); with SPIB, 1.11 fold enrichment (6-mer frequency, TF over GST control); with ELK3, 1.02 fold enrichment (6-mer frequency, TF over GST control); with FEV, 1.07 fold enrichment (6-mer frequency, TF over GST control); with ETV5, 1.13 fold enrichment (6-mer frequency, TF over GST control); with HSF1 it was 1.16 fold enrichment (6-mer frequency, TF over GST control). Further, the binding signal with SPIC is 1.24 fold enrichment (6-mer frequency, TF over GST control); in the assay with ELF4, 1.04 fold enrichment (6-mer frequency, TF over GST control); with ELK4, 1.05 fold enrichment (6-mer frequency, TF over GST control); with ETV2, 1.22 fold enrichment (6-mer frequency, TF over GST control); in the assay with ELF3 it was 1.11 fold enrichment (6-mer frequency, TF over GST control); in the assay with ETV1, 1.22 fold enrichment (6-mer frequency, TF over GST control).

Source of the values: PMC7862700, “An all-to-all approach to the identification of sequence-specific readers for epigenetic DNA modifications on cytosine”.
